Screens (PubChem BioAssay)
Most compounds without a hit are left out; they make up all but 2.4% or so of the library.
D2 PAM-1: human D2 receptor positive allosteric modulation. P14416. DiscoveRx D2 beta-arrestin cells, luminescence, 90 min; 100% = 57 uM dopamine signal. potentiation, % (concentration not given with the values). 0.23% of 360,000 active. AID 624464; in the data active = potentiation above about 50%; inconclusive = mostly about 30% to 49%
Target sequence (P14416 whole entry, looked up): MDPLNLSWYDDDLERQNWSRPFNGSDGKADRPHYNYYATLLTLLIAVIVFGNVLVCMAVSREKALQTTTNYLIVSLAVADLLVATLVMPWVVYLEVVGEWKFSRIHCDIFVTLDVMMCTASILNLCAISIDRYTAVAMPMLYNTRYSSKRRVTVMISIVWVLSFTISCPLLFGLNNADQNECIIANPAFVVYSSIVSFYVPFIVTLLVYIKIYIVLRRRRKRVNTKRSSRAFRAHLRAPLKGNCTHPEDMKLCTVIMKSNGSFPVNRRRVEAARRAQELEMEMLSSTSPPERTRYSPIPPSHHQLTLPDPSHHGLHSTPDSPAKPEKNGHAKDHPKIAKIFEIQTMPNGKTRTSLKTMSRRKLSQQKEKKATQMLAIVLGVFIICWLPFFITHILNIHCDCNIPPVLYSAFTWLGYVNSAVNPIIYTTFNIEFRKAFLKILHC
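PathHunter D2 cells, attached overnight at 37 deg C, received compound in DMSO plus dopamine at EC20 (50 nM final) for 90 min at 37 deg C. Beta-arrestin recruitment was read as luminescence after 1 h with detection reagent at ambient temperature.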
D2 PAM-2: D2 dopamine receptor (human) potentiation; P14416; HEK293 T-REx D2, calcium flux, EC20 dopamine potentiation; potentiation, % at 10 µM; 0.34% of 340,000 active; AID 485347;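 active = potentiation over 3 SD above the plate norm, cut at about 30% in these data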; also: 0% is about no effect
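Potentiation of an EC20 dopamine calcium response is measured in a force-coupled, tetracycline-inducible Hek293 Trex D2 line. Compound-only kinetic reads over 180 s flag agonists before dopamine addition.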
D2 ag-1: D2 dopamine receptor (human) agonism; 0.53% of 340,000 active; AID 485358; P14416; activation, % at 2 µM; HEK293 T-REx D2 cells, calcium flux agonist mode;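 active = activation over 3 SD above normal in the single-dose calcium agonist read, cut at about 30% in these data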; also: 0% is about no effect
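Agonism scored from kinetic calcium signal (1 read/sec, 180 s) following compound pin transfer, after a 10 s baseline. Cells: HEK293 Trex line expressing inducible D2 receptor coupled to calcium, dye-loaded after overnight culture at 30 C.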
D2 antag: D2 dopamine receptor (human) antagonism | P14416 | HEK293 TREx D2 cells, calcium flux, dopamine EC80 | inhibition, % at 10 µM | 2% of 340,000 active; in the data active = inhibition above about 30%; inactive = below that, where a call was filed; also: 0% is about no effect
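In this primary screen, negative modulation is detected by tracking calcium flux after an EC80 dopamine challenge in inducible HEK293 T-REx D2 cells preexposed to test compound for 180 s.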
D2 ag-2: activates the human D2 dopamine receptor; P14416; DiscoveRx PathHunter D2 beta-arrestin, luminescence, 90 min; 100% = 57 uM dopamine signal; activation, % (concentration not given with the values); 0.084% of 360,000 active; AID 624465; in the data active = activation above about 40%; inconclusive = between about 15% and that limit
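DiscoveRx PathHunter D2 beta-arrestin cells (2,100/well) attached overnight, then compound-stimulated 90 min at 37 C in HBSS/10 mM HEPES/0.1% Tween-20 buffer; beta-galactosidase complementation read by luminescence after 1 h at ambient temperature. Dopamine 57 uM final (EC100) as control.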
The depositor's hits bear a star; u = inconclusive; x = not tested or not shown.

SMILES | D2 PAM-1 | D2 PAM-2 | D2 ag-1 | D2 antag | D2 ag-2
CCn1c(=O)c(C(=O)NNC(=O)c2ccccc2Cl)c(O)c2ccccc21 | -10 | x | -3 | -17 | -2
O=C(/C=C/c1ccccc1)NC1CC2CCCC(C1)N2Cc1ccccc1 (centres undefined) | x | -23 | 1 | 88* | x
COCCCNC(=O)CNC(=O)c1nn(-c2ccc(OC)c(Cl)c2)c(=O)c2ccccc12 | -3 | -2 | 0 | 50* | 3
CN(CCC#N)C(=O)Cn1nc(Cc2ccncc2)c2ccccc2c1=O | -6 | 12 | -2 | 35* | -3
c1ccc(-c2cnc(SCCN3CCOCC3)n2CC2CCCO2)cc1 (centres undefined) | -16 | -9 | 0 | 34* | 1
COc1ccccc1C1C=C(c2ccc(Cl)cc2)Nc2nc(-c3ccc(Cl)cc3)nn21 (centres undefined) | x | -4 | 5 | x | x
Cn1cccc1CNC(=O)Nc1ccc(Cl)cc1 | -25 | 5 | 0 | 31* | -3
N#CCO/N=C/C(=O)Nc1ccc(F)cc1F | -3 | 6 | -1 | 53* | -4
CC1(C)C(=O)N(CC(=O)Nc2ccc(OC(F)(F)F)cc2)c2ccccc21 | x | 14 | -1 | x | x
COc1ccc(C(=O)Nc2ccc(C(F)(F)F)n(C)c2=O)cc1 | -6 | -6 | 0 | 9 | 1
O=C(Cn1cc(SCc2ccc(F)cc2)c2ccccc21)N1CCCC1 | x | -4 | 1 | x | x
O=C(NC1CC2CCC(C1)N2Cc1ccccc1)c1ccccc1Cl (centres undefined) | -3 | -21 | 2 | 75* | -1
CCOC(=O)c1cc(-c2ccc(C)o2)n[nH]1 | -10 | -15 | -1 | 30* | 0
OC(CNCc1ccccc1)c1ccccc1 (centres undefined) | -6 | -12 | 1 | 6 | -4
COc1cccc(C2CNC3(CCCC(C)C3)c3[nH]c4ccccc4c32)c1OC (centres undefined) | -17 | -25 | 2 | -8 | -6
COc1ccc(-c2onc(C)c2C)cc1S(=O)(=O)N1CCN(c2ccc(Cl)cc2)CC1 | x | -2 | 1 | x | x
CCOC(=O)c1c(-c2cccc([N+](=O)[O-])c2)csc1NC(=O)C1CC1 | 55* | 8 | 0 | -28 | 11
O=C(c1cc2nc(-c3cccs3)cc(C(F)(F)F)n2n1)N1CCCc2ccccc21 | -18 | -3 | 0 | 31* | -2
COc1ccc(NC(=O)CCc2c(C)nc3c(-c4ccccc4)c(C)nn3c2C)cc1Cl | x | -4 | 0 | x | x
CCc1ccc(-c2nc(CS(=O)CC(=O)NCCN3CCCCCC3)c(C)o2)cc1 (centres undefined) | -19 | 4 | 1 | -3 | -3
FC(F)Sc1ccc(NC(=S)NCC2CCCCC2)cc1 | -21 | -14 | 8 | 32* | 2
Cc1ccc(-c2[nH]c(-c3ccc(Cl)cc3)nc2SCC(=O)NCC2CCCO2)cc1 (centres undefined) | -11 | -20 | 4 | 61* | -2
Cn1c(=O)c2c(ncn2CC(=O)N2CCN(c3ccc([N+](=O)[O-])cc3)CC2)n(C)c1=O | -2 | -1 | 0 | -4 | 0
N#C/C(=C/c1ccc(N2CCOCC2)o1)C(=O)Nc1ccccc1 | -8 | 8 | 40* | 9 | 0
Cc1ccc(N2C(=O)c3cccc4c([N+](=O)[O-])ccc(c34)C2=O)c2cccnc12 | -12 | 3 | 3 | 19 | -3
SMILES | D2 PAM-1 | D2 PAM-2 | D2 ag-1 | D2 antag | D2 ag-2
O=C(CCN1CCN(S(=O)(=O)c2ccc(Cl)cc2)CC1)Nc1ccc(F)cc1 | -8 | 11 | x | x | -1
Cc1ccc(NC(=O)COC(=O)/C=C/c2cccc(Cl)c2)cc1S(=O)(=O)N1CCOCC1 | -3 | 9 | -1 | -13 | 2
O=C(Nc1ccc(F)cc1)c1cccc(N2CCCS2(=O)=O)c1 | x | -1 | -1 | x | x
OC(CNCCc1ccc(C(F)(F)F)cc1)COC(c1ccccc1)c1ccccc1 (centres undefined) | -10 | -5 | 7 | 31* | -3
Cc1ccc(C(=O)NCCc2ccc(Cl)cc2)cc1-n1c(C)nc2cccnc21 | x | -12 | -1 | x | x
Cc1ccc(C(=O)NNC(=O)c2cc(OCC(F)(F)F)ccc2OCC(F)(F)F)cc1 | -15 | 2 | x | 32* | -5
O=CNC1CCCc2c1[nH]c1ccc(Cl)cc21 (centres undefined) | 77* | 5 | 2 | -13 | 5
Cc1nc2ccccc2n1/N=C/c1ccc([N+](=O)[O-])s1 | 16 | 1 | -1 | 8 | 2
COCCNC(=S)N(CCc1c(C)[nH]c2ccc(C)cc12)Cc1cc(OC)c(OC)c(OC)c1 | 4 | 4 | 0 | 31* | 4
CN(C)c1ccc(/C=C/C(=O)c2ccc3c(c2)OCO3)cc1 | 10 | -17 | 68* | -52 | -3
O=c1oc2c(O)cccc2cc1-c1nc2ccccc2[nH]1 | 15 | 0 | 149* | -115 | 5
Cc1ccc(-c2nnn(CC(=O)N(c3ccccc3)C(C(=O)NC3CCCC3)c3ccco3)n2)o1 (centres undefined) | -6 | 17 | 1 | 33* | 0
Cc1ccc(Cl)cc1N1CCN(C(=O)CCS(=O)(=O)c2ccc3c(c2)oc(=O)n3C)CC1 | x | -10 | 0 | x | x
O=C(c1cc(S(=O)(=O)N2CCOCC2)ccc1Cl)N1CCN(c2ccccn2)CC1 | 1 | -7 | 0 | -3 | 3
Nc1cccc(N2C(=O)c3cccc4c(N)ccc(c34)C2=O)c1 | -21 | 2 | 49* | -18 | -3
Cc1ccc2nc(COc3ccccc3NC(=O)c3ccc(F)cc3)cc(=O)n2c1 | x | 8 | 1 | x | x
O=C(NCc1ccccc1)c1ccc2nnsc2c1 | -3 | 0 | 0 | 34* | -4
COc1ccc(NC(=O)/C(C#N)=C\c2ccc(N3CCOCC3)o2)cc1 | -12 | -9 | 42* | 13 | -4
COC(=O)C1Sc2[nH]c(=O)sc2C(c2ccc(Cl)cc2)C1C(=O)OC (centres undefined) | -2 | 5 | -1 | 38* | -3
Cc1ccc(-c2nnc3ccccc3c2C(=O)Nc2cccc(C(F)(F)F)c2)cc1 | x | 1 | 0 | x | x
COc1ccc(N(C(=O)CNC(=O)c2ccco2)C(C(=O)NC2CCCC2)c2cccnc2)cc1 (centres undefined) | 8 | -1 | 1 | 5 | -1
CCN1CCN(C(=O)Nc2ccc(OC)cc2OC)CC1 | -5 | 12 | 0 | 49* | 3
O=C(C[n+]1ccccc1)Nc1cc(C(F)(F)F)ccc1Cl | -44 | 4 | -1 | 2 | -2
FC(F)(F)c1cccc(N2CCN(Cc3cccnc3)CC2)c1 | -34 | -18 | 2 | 76* | 1
CCN(CC)c1ccc(NC(=O)c2c(C)nn(-c3ccc(F)cc3)c2-n2cccc2)c(C)c1 | x | -3 | -1 | x | x
COc1ccccc1NC(=O)CN1C(=O)COc2ccc(S(=O)(=O)N3CCC(C)CC3)cc21 | -5 | -1 | 0 | -10 | -1
